# Results reported in article PMC8384837, “Expanding the binding specificity for RNA recognition by a PUF domain”.
# What was measured:
# Experiment in all cases: yeast three-hybrid, YBZ-1, SC-Leu-His + 0.5 mM 3-AT, 4 days
# Conditions in all cases: tags: N-Gal4 AD-HA kept; label: inside an RPR1-promoter hybrid RNA with tandem MS2 sites; ssRNA
# PUM1 PUF domain R5-RMP = PUM1 PUF domain R5-RMP (Homo sapiens, UniProt Q14671 828-1176, C1007R;R1008M;Q1011P)
# Procedure, shortened: (§1)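 Each repeat of the Pumilio-1 PUF domain was randomized at its three base-contacting residues, and these libraries were co-expressed from a centromeric plasmid with matching RNA elements in strain YBZ-1. After four days on SC-Leu (input) or SC-Leu-His + 0.5 mM 3-AT (selection), the repeat regions were PCR-amplified and Illumina-sequenced. The interaction score compares variant frequency between input and selection as a log change, computed in log2 with a pseudocount of 1 for absent variants.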
# PUM1 PUF domain R2-GWG = PUM1 PUF domain R2-GWG (Homo sapiens, UniProt Q14671 828-1176, N899G;Y900W;Q903G)
# Procedure, shortened: as §1
# PUM1 PUF domain R2-NRG = PUM1 PUF domain R2-NRG (Homo sapiens, UniProt Q14671 828-1176, Y900R;Q903G)
# Procedure, shortened: as §1
# PUM1 PUF domain R7-RIL = PUM1 PUF domain R7-RIL (Homo sapiens, UniProt Q14671 828-1176, S1079R;N1080I;E1083L)
# Procedure, shortened: as §1
sequence,measurement,setting,value
GGCUAGAACUAGUGGAUCCCCCGGCGCCCGGCGGCUCGAGCCCGGGUAAGUGUCAAUAGUCUGCAUGCCGCCGGGCGCCAUGCCUGCAGGUCGACUCUAGAAAACAUG,binding signal,PUM1 PUF domain R5-RMP,4.09 log2 enrichment (interaction score)
GGCUAGAACUAGUGGAUCCCCCGGCGCCCGGCGGCUCGAGCCCGGGUAAGUGUAAAAAGUCUGCAUGCCGCCGGGCGCCAUGCCUGCAGGUCGACUCUAGAAAACAUG,binding signal,PUM1 PUF domain R2-GWG,3.32 log2 enrichment (interaction score)
same,binding signal,PUM1 PUF domain R2-NRG,2.91 log2 enrichment (interaction score)
GGCUAGAACUAGUGGAUCCCCCGGCGCCCGGCGGCUCGAGCCCGGGUAAGUGUAAAGAGUCUGCAUGCCGCCGGGCGCCAUGCCUGCAGGUCGACUCUAGAAAACAUG,binding signal,PUM1 PUF domain R2-GWG,2.13 log2 enrichment (interaction score)
GGCUAGAACUAGUGGAUCCCCCGGCGCCCGGCGGCUCGAGCCCGGGUAAGUUUAAAUAGUCUGCAUGCCGCCGGGCGCCAUGCCUGCAGGUCGACUCUAGAAAACAUG,binding signal,PUM1 PUF domain R7-RIL,2.38 log2 enrichment (interaction score)
